NALP1 yeast inh = blocks the NALP1 inflammasome reconstituted in yeast. S. cerevisiae NALP1/ASC/caspase-1 growth, X-gal OD620, 72 h. inhibition, % at 10 µM. actives 0.61% (n = 280,000); in the data active = inhibition mostly above about 24%, no sharp cut-off; inactive = mostly below about 32%
TIM10 inh = TIM10 yeast growth inhibition; S. cerevisiae TIM10 strain growth, BacTiter-Glo luminescence, 24 h; actives 1.4% (n = 330,000); inhibition, % at 10 µM;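 active = inhibition of 40% or more at the single tested concentration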;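 also: wild-type TIM10 isogenic control strain grown at permissive 25 °C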
tim23-1 inh = tim23-1 yeast growth inhibition; S. cerevisiae tim23-1 growth, BacTiter-Glo luminescence, 24 h; actives 1.3% (n = 330,000); inhibition, % at 20 µM;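 active = growth inhibition of the mutant yeast at or above 50%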;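 also: temperature-sensitive mutant grown at 25 °C; plate controls were DMSO-treated mutant yeast for no effect and medium wells lacking yeast for full effect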
NLRP3 yeast inh = inhibitors of NALP3 inflammasome in yeast. Yeast reconstituted NLRP3/ASC/caspase-1, beta-gal luminescence, 24 h. inhibition, % at 10 µM. actives 0.39% (n = 330,000). AID 2825;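 active = inhibition of 50% or more; inactive = inhibition below 50%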;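 also: plate controls were induced DMSO wells for no effect and uninduced yeast grown without galactose for full effect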
tim10-1 inh = inhibits growth of tim10-1 mutant yeast | S. cerevisiae tim10-1 ts strain growth, BacTiter-Glo, 24 h | inhibition, % at 20 µM | actives 2.2% (n = 330,000);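 active = inhibition of at least 40%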;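 also: mutant grown at 25 °C; 0% = DMSO wells with yeast and 100% = wells holding no yeast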
tim10-1 conf = tim10-1 yeast growth inhibition, confirmed; S. cerevisiae tim10-1 ts strain growth, BacTiter-Glo, 24 h; shares compounds with tim10-1 inh; actives 56% (n = 7,400); AID 463213; inhibition, % at 20 µM;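 active = inhibition of yeast growth at or above a set limit in either of two repeat tests at 20 µM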;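 also: tim10-1 mutant grown at permissive 25 °C to find synthetic lethal compounds; 0% = DMSO yeast wells and 100% = medium wells without yeast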
tim10 confirm = confirmation of TIM10 yeast growth inhibitors; shares compounds with TIM10 inh; S. cerevisiae tim10 strain growth, BacTiter-Glo luminescence, 24 h; inhibition, % at 10 µM; actives 63% (n = 4,600); AID 463215;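 active = inhibition of yeast growth at or above a set limit in either of two replicates at 10 µM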;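 also: this counterscreen used the strain with wild-type TIM10; 0% = yeast with DMSO and 100% = medium wells lacking yeast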
* hit, by the source's call; · = not tested or not shown. Sampled rows, rich in hits. Any-hit rate of the full collection: about 4.1%.

SMILES	NALP1 yeast inh	TIM10 inh	tim23-1 inh	NLRP3 yeast inh	tim10-1 inh	tim10-1 conf	tim10 confirm
Cn1c2ccccc2c2c(C(=O)N3CCN(c4ccccn4)CC3)cn(C3CCCC3)c(=O)c21	1	47*	27	8	40*	18	41*
O=[N+]([O-])c1ccc(/C=N/n2cnc3ccccc32)s1	54*	79*	40	6	49*	57*	90*
CCN(CC)C(=O)C1CCCN(c2ccc([N+](=O)[O-])cc2/C=N/NC(=O)c2ccc([N+](=O)[O-])cc2)C1 (stereo unspecified)	-2	22	2	16	16	·	·
CC(C)CC(=O)Nc1cccc(C(C)O)c1 (stereo unspecified)	-3	6	8	0	1	·	·
CCOC(=O)c1sc(NC(=O)CSc2n[nH]c(-c3ccc(Cl)cc3Cl)n2)c(C#N)c1C	17	0	-22	8	16	·	·
CN(CC(=O)Nc1ccccc1Cl)C(=O)CSc1nnc(-c2ccco2)n1C	·	-7	-1	18	0	·	·
Cc1onc(-c2ccccc2)c1C(=O)NC(=S)Nc1sc2c(c1C#N)CCCC2	17	54*	40	36	42*	28	33*
COc1ccc(C(=O)C(CN2CCOCC2)c2ccccc2)cc1 (stereo unspecified)	6	48*	23	36	55*	54*	66*
CSC1=NSC2=NC(=O)/C(=C/c3coc4ccccc4c3=O)C(=N)N12	28	·	·	·	·	·	·
O=C(/C=C/c1cc2ccccc2o1)c1ccccc1O	15	58*	48	13	41*	49*	58*
CCN(CC)CCNCC1C(=O)O[C@@H]2C[C@@]3(C)CCC[C@H](C)C3=C[C@H]12 (stereo partly specified)	21	24	44	13	51*	37*	·
COc1ccccc1C(=O)NCCN1CCN(c2ccccc2)CC1	0	-7	-5	16	-3	·	·
O=C(C[n+]1ccccc1)Nc1ccccc1Br	-6	-1	12	9	0	·	·
Cc1ccc(OCc2n[nH]c(=S)n2-c2ccc(Cl)cc2)cc1	5	22	42	14	16	·	·
O=C(Nc1ccccc1N1CCOCC1)c1ccc([N+](=O)[O-])s1	·	61*	14	8	66*	72*	84*
CCCC(=O)NC(=S)Nc1cccc(NC(=O)c2ccccc2)c1	13	19	8	18	5	·	·
COc1ccc(O)c(C(=O)/C=C/c2cc3ccccc3o2)c1	·	48*	39	17	57*	37*	-11
COc1ccccc1CNS(=O)(=O)CCNC(=O)c1ccccc1	·	12	-5	6	9	·	·
O=C(CSCC(=O)OCn1nnc2ccccc2c1=O)Nc1ccc(Cl)cc1	-1	51*	47	-7	62*	55*	25
Cc1nn(CCC(N)=S)c2nc(-c3cccs3)cc(C(F)(F)F)c12	24	55*	32	22	44*	41*	41*
O=C(c1ccc2[nH]c3c(c2c1)CCCC3)N1CCN(c2ccc(F)cc2)CC1	35	42*	46	8	41*	15	-6
COc1ccc(OCC(=O)O/N=C(\N)Cc2ccc(Cl)cc2Cl)cc1	-6	50*	50	31	64*	63*	46*
Nc1c(C(=O)c2ccccc2)oc2ccc(Br)cc12	7	52*	29	14	45*	18	33*
CCn1ccc(C(=O)Nc2cccc(Cl)c2)n1	15	4	8	28	3	·	·
COc1cc(Nc2nc3ccccc3nc2NS(=O)(=O)c2ccc([N+](=O)[O-])cc2)cc(OC)c1OC	-5	22	38	9	46*	35*	·
SMILES	NALP1 yeast inh	TIM10 inh	tim23-1 inh	NLRP3 yeast inh	tim10-1 inh	tim10-1 conf	tim10 confirm
O=C(/C=C/c1ccc(-c2ccccc2[N+](=O)[O-])o1)c1ccco1	5	48*	36	17	55*	44*	46*
S=C(NCc1ccco1)Nc1ccc(Oc2ccccc2)cc1	21	46*	26	30	45*	28	37*
O=c1c(Cl)c(O)c2cccc3c4ccccc4n1c23	22	9	20	5	16	·	·
COc1ccc(-c2cc(-c3ccccc3)nc(SCC(=O)Nc3nccs3)c2C#N)cc1	19	-28	-11	18	15	·	·
CCn1c(COc2ccccc2C)nnc1SCC(=O)Nc1ccc2c(c1)OCCO2	17	-7	-19	-2	12	·	·
Cn1c(SCCOc2ccccc2Cl)nnc1-c1cccs1	-3	51*	39	39	51*	40*	51*
CN(C)c1ccc(S(=O)(=O)N2CCCCC2)cc1NC(=O)CN1C(=O)NC2(CCCC2)C1=O	·	-13	1	12	-8	·	·
CC(=O)c1ccc(N=Nc2ccc(C)cc2)cc1	7	22	23	17	13	·	·
Cc1ccccc1NC(=S)c1ccc2ccccc2n1	16	40*	44	30	43*	20	37*
COc1ccc([N+](=O)[O-])cc1NC(=S)Nc1ccccc1	-3	13	13	18	10	·	·
C=C1C(=O)C=C2CN(C(=O)c3ccccc3)[C@@](Cc3ccc(F)cc3)(C(=O)OC)[C@@H]12	63*	48*	49	31	61*	52*	51*
Clc1ccc2c(c1)c1cc(Cl)ccc1n2CN1CCOCC1	12	51*	-12	18	63*	39*	59*
Cc1ccc(/C(N)=N/OC(=O)c2ccco2)cc1	-90	52*	38	13	46*	34*	37*
Cc1c(OCC(=O)NCC(O)c2ccccc2)ccc2c(-c3ccccc3)cc(=O)oc12 (stereo unspecified)	15	-4	-8	12	11	·	·
Cc1ccccc1NC1=NC(=S)N(c2ccccc2)C12CCCCC2	16	50*	50	9	54*	46*	-39
CN(C)Cc1nc2c(c(=O)[nH]1)C1(CCCCC1)Cc1ccccc1-2	17	44*	22	-2	49*	38*	38*
COc1ccc(CC(=O)O/N=C(\N)Cc2cccc3ccccc23)cc1	6	48*	16	12	44*	50*	53*
CCOc1ccccc1NC(=O)C1C2CCC3C(CCC21)C3(Cl)Cl (stereo unspecified)	-5	47*	32	0	40	31*	43*
C=CCc1ccc(OCCOc2cccc3ccc(C)nc23)c(OC)c1	-9	52*	46	6	42*	32*	31*
Cc1ccccc1CS(=O)(=O)c1nnc([C@H](Cc2ccccc2)NC(=O)OC(C)(C)C)o1	13	68*	33	24	72*	51*	50*

Compound activity deposited in PubChem BioAssay by Sanford-Burnham Center for Chemical Genomics.
